Source: the antibiotic and cytotoxicity screens of Wong et al. (2023)
The whole screen tested about 39,000 compounds, of which about 3,300 (8.5%) were called active. Many of the other results were omitted from the sample, so actives are more common in it than they were.

System: HepG2
Experiment: cytotoxicity call (relative viability < 0.9)
Conditions: 10 µM

| Compound | cytotoxicity call |
| --- | --- |
| CO[C@H]1O[C@H](CO)[C@@H](OC(=O)Nc2ccc3c(c2)OCO3)[C@@H]2OC(=O)[C@H](Cc3cccc(Br)c3)C/C=C/C[C@@H](Cc3cccc(Br)c3)C(=O)O[C@@H]12 | inactive |
| O=C(C[C@H]1CC[C@@H]2[C@H](COC[C@H](O)CN2C(=O)c2cccnc2)O1)NCC1CC1 | inactive |
| C[C@H]1CN([C@@H](C)CO)C(=O)c2cc(NC(=O)Cn3cnnn3)ccc2O[C@H]1CN(C)S(=O)(=O)c1cccs1 | inactive |
| COc1ccccc1C#Cc1ccc2c(c1)O[C@@H](CN(C)Cc1cncnc1)[C@@H](C)CN([C@@H](C)CO)S2(=O)=O | inactive |
| C[C@@H]1CN([C@H](C)CO)C(=O)c2cc(NC(=O)Nc3cccc4ccccc34)ccc2O[C@H]1CN(C)CC1CCCCC1 | active |
| Cc1noc(C)c1S(=O)(=O)N(C)C[C@@H]1OCCCC[C@H](C)Oc2ccc(NS(=O)(=O)c3cn(C)cn3)cc2C(=O)N([C@H](C)CO)C[C@@H]1C | inactive |
| C[C@@H]1CCCCO[C@H](CN(C)Cc2ccc3c(c2)OCO3)[C@@H](C)CN([C@@H](C)CO)C(=O)c2cc(NS(=O)(=O)c3ccc(F)cc3)ccc2O1 | active |
| Cc1ccc(Nc2c(-c3ccccc3)nc3ccccn23)cc1 | inactive |
| COCCN1C[C@H]2[C@H](OC)CCN(S(=O)(=O)c3cn(C)cn3)[C@H]2C1 | inactive |
| Cc1ccc(S(=O)(=O)N(C)C[C@@H]2OCCCC[C@H](C)Oc3ccc(NS(=O)(=O)c4ccc(F)cc4)cc3C(=O)N([C@H](C)CO)C[C@@H]2C)cc1 | active |
| CC(=O)N[C@H](Cc1ccc2ccccc2c1)C(=O)N[C@H](Cc1ccc(Cl)cc1)C(=O)N[C@H](Cc1cccnc1)C(=O)N[C@@H](CO)C(=O)N[C@@H](Cc1ccc(NC(=O)[C@@H]2CC(=O)NC(=O)N2)cc1)C(=O)N[C@H](Cc1ccc(NC(N)=O)cc1)C(=O)N[C@@H](CC(C)C)C(=O)N[C@@H](CCCCNC(C)C)C(=O)N1CCC[C@H]1C(=O)N[C@H](C)C(N)=O | inactive |
| Cc1cc(=O)[n+]2cccc(O)c2[nH]1 | inactive |
| C[C@H]1CN([C@@H](C)CO)C(=O)CCCn2cc(nn2)CO[C@H]1CN(C)C(=O)c1ccc(N2CCN(C)CC2)cc1 | inactive |
| CO[C@@H]1CN(C)C(=O)c2cc(NC(=O)C3CCOCC3)ccc2OC[C@H](C)N(Cc2cccnc2)C[C@H]1C | inactive |
| C[C@H](CO)N1C[C@H](C)[C@H](CN(C)C(=O)Nc2cccc3ccccc23)Oc2ccc(NC(=O)CCC(F)(F)F)cc2C1=O | inactive |
| C[C@@H]1CCCCO[C@@H](CN(C)C(=O)NC2CCCCC2)[C@@H](C)CN([C@H](C)CO)C(=O)c2cc(NC(=O)c3ccncc3)ccc2O1 | inactive |
| O=C(NCCCN1CCOCC1)C(=O)NC1CC1 | inactive |
| C[C@@H]1CN([C@@H](C)CO)C(=O)c2cc(NC(=O)Nc3ccccc3)ccc2O[C@@H](C)CCCCO[C@@H]1CN(C)CC1CCCCC1 | active |
| Cc1ccc(S(=O)(=O)NC2=NCN(CCN3CCOCC3)CN2)cc1 | inactive |
| CN(C)CCCN1c2ccccc2CCc2ccc(Cl)cc21.Cl | inactive |
| CCC(=O)N1Cc2cc(C(=O)Nc3nccs3)nc(-c3cccc(-c4ccccc4OC)c3)c2[C@H]1CCO | inactive |
| COCCN1CCCn2c(nc(CNS(C)(=O)=O)cc2=O)C1 | inactive |
| C[C@@H]1CN([C@H](C)CO)C(=O)Cc2cc(NC(=O)Cc3cn(C)c4ccccc34)ccc2O[C@@H]1CN(C)CC1CCCCC1 | inactive |

| Compound | cytotoxicity call |
| --- | --- |
| COc1ccc(S(=O)(=O)Nc2ccc3c(c2)C(=O)N([C@H](C)CO)C[C@H](C)[C@@H](CN(C)Cc2ccc4c(c2)OCO4)OCCCC[C@@H](C)O3)cc1 | inactive |
| C[C@@H]1CCCCO[C@@H](CN(C)S(=O)(=O)c2ccc(Cl)cc2)[C@H](C)CN([C@H](C)CO)C(=O)c2cc(NS(=O)(=O)c3ccc(F)cc3)ccc2O1 | inactive |
| O=c1cc(-c2ccccc2)oc2ccccc12 | inactive |
| C[C@@H]1CN([C@H](C)CO)C(=O)c2cc(NC(=O)Nc3cccc4ccccc34)ccc2O[C@@H](C)CCCCO[C@@H]1CN(C)Cc1ccc2c(c1)OCO2 | active |
| C[C@@H]1CN([C@@H](C)CO)C(=O)c2c(c3ccccc3n2C)-c2ccccc2CO[C@H]1CN(C)Cc1ccc2c(c1)OCCN2C | active |
| CC(C)NC(=O)Nc1ccc2c(c1)C(=O)N([C@H](C)CO)C[C@@H](C)[C@@H](CN(C)S(=O)(=O)c1ccccc1)O2 | inactive |
| O=C(C[C@@H]1CC[C@H]2[C@@H](COC[C@@H](O)CN2C(=O)c2cnccn2)O1)NCc1ccc(Oc2ccccc2)cc1 | inactive |
| Cc1noc(C)c1NC(=O)N(C)C[C@H]1Oc2ccc(NC(=O)NC(C)C)cc2C(=O)N([C@H](C)CO)C[C@H]1C | inactive |
| Cc1ccc(S(=O)(=O)N(C)C[C@H]2Oc3ccc(NC(=O)NC(C)C)cc3CC(=O)N([C@@H](C)CO)C[C@@H]2C)cc1 | inactive |
| Cc1ccc(C)c(S(=O)(=O)N2[C@@H]3CC[C@@H](C3)[C@H]2c2nc3cccc(OCc4ccc(F)cc4)c3[nH]2)c1 | inactive |
| COc1cccc(NC(=O)N(C)C[C@@H]2Oc3cc(Br)ccc3S(=O)(=O)N([C@@H](C)CO)C[C@H]2C)c1 | inactive |
| COc1cccc(CN(C)C[C@@H]2OCc3ccccc3-c3c(n(C)c4ccccc34)C(=O)N([C@@H](C)CO)C[C@H]2C)c1 | inactive |
| CCOC(=O)c1cc2c(c(-c3cccc(Br)c3)n1)[C@@H](CCO[Si](C)(C)C(C)(C)C)N([S@](=O)C(C)(C)C)C2 | inactive |
| N[C@@H](CCc1ccccc1Cl)c1ccc2c(c1)OCCO2 | active |
| C[C@@H]1CN([C@@H](C)CO)C(=O)c2cc(NC(=O)CCC(F)(F)F)ccc2O[C@@H](C)CCCCO[C@@H]1CN(C)C(=O)Nc1cccc2ccccc12 | inactive |
| C[C@@H]1CCCCO[C@H](CN(C)S(=O)(=O)c2cn(C)cn2)[C@H](C)CN([C@@H](C)CO)C(=O)c2cc(NC(=O)CCCN(C)C)ccc2O1 | inactive |
| COc1ccc(C#Cc2ccc3c(c2)O[C@@H](CN(C)C(=O)c2ccccn2)[C@H](C)CN([C@@H](C)CO)S3(=O)=O)cc1 | inactive |
| Cc1ccc(NC(=O)c2ccc(CN3CC[C@H](N(C)C)C3)c(C(F)(F)F)c2)cc1Nc1nccc(-c2cncnc2)n1 | active |
| CO[C@H]1CN(C)C(=O)c2ccc(NC(=O)Nc3cccc(Cl)c3)cc2OC[C@@H](C)N(C(=O)Nc2c(C)noc2C)C[C@H]1C | inactive |
| C[N+](C)(C)C[C@H](O)CC(=O)O | inactive |
| O=C(N[C@@H](c1ccccc1)c1ccc2ccccc2n1)C1CCN(C(=O)NC(c2ccccc2)c2ccccc2)CC1 | inactive |
| COc1ccccc1S(=O)(=O)N(C)C[C@H]1OCc2cn(nn2)CCCC(=O)N([C@H](C)CO)C[C@@H]1C | inactive |
| COc1cccc(S(=O)(=O)N(C)C[C@H]2Oc3ncc(C#CCN(C)C)cc3C(=O)N([C@H](C)CO)C[C@@H]2C)c1 | inactive |

| Compound | cytotoxicity call |
| --- | --- |
| C[C@H]1[C@H]([Si](C)(C)F)[C@@H](CC(=O)N(CCO)Cc2ccccc2)O[C@]12C(=O)N(c1ccccc1)c1ccccc12 | inactive |
| COc1ccccc1S(=O)(=O)N[C@H]1CC[C@@H](CCNC(=O)C2CC2)O[C@H]1CO | inactive |
| C=C[C@](C)(O)CCC[C@H](C)CCC[C@H](C)CCCC(C)C | inactive |
| C=C(NC(=O)C(=C)NC(=O)c1csc(C2=NC3c4csc(n4)C4NC(=O)c5csc(n5)C(C(C)(O)C(C)O)NC(=O)C5CSC(=N5)C(=CC)NC(=O)C(C(C)O)NC(=O)c5csc(n5)C3(CC2)NC(=O)C(C)NC(=O)C(=C)NC(=O)C(C)NC(=O)C(C(C)CC)NC2C=Cc3c(C(C)O)cc(nc3C2O)C(=O)OC4C)n1)C(N)=O (configuration not stated) | active |
| CN(C)C1CCN(C(=O)c2cnc(-c3noc4cc(-c5cccc(C(F)(F)F)c5)ccc34)s2)CC1 | active |
| Cc1ccc(S(=O)(=O)Nc2ccc3c(c2)C(=O)N([C@@H](C)CO)C[C@H](C)[C@@H](CN(C)Cc2ccc(Cl)c(Cl)c2)O3)cc1 | inactive |
| CC(C)NC(=O)N(C)C[C@H]1Oc2c(NC(=O)Nc3ccc4c(c3)OCO4)cccc2C(=O)N([C@H](C)CO)C[C@H]1C | inactive |
| C[C@@H]1CN([C@@H](C)CO)C(=O)c2cc(NC(=O)Nc3ccc4c(c3)OCO4)ccc2O[C@@H]1CN(C)Cc1ccc(Cl)c(Cl)c1 | active |
| C[C@@H]1CN([C@H](C)CO)C(=O)c2cc(NC(=O)Nc3ccc(C(F)(F)F)cc3)ccc2O[C@@H](C)CCCCO[C@@H]1CN(C)Cc1ccccc1 | active |
| O=C(C[C@H]1C[C@H]2c3cc(NC(=O)Cc4ccncc4)ccc3O[C@H]2[C@@H](CO)O1)NCc1ccc2c(c1)OCO2 | inactive |
| C[C@@H]1CN([C@@H](C)CO)C(=O)c2cc(NC(=O)C3CCCCC3)ccc2O[C@@H](C)CCCCO[C@@H]1CN(C)CC1CCCCC1 | inactive |
| C[C@@H]1CN([C@@H](C)CO)C(=O)c2cc(NC(=O)Nc3cccc4ccccc34)ccc2O[C@H]1CN(C)C(=O)Nc1ccc(F)cc1 | inactive |
| Cc1ccc(C(=O)Nc2ccc(Oc3cc4cnn(C)c4cc3-c3cn[nH]c3)c(F)c2)c(=O)n1-c1ccc(F)cc1 | active |
| COc1ccc(NC(=O)Nc2ccc3c(c2)C(=O)N([C@@H](C)CO)C[C@H](C)[C@H](CN(C)C(=O)CCC(F)(F)F)OCCCC[C@@H](C)O3)cc1 | inactive |
| COc1cccc(NC(=O)N(C)C[C@H]2Oc3cc(C#Cc4ccncc4)ccc3S(=O)(=O)N([C@@H](C)CO)C[C@@H]2C)c1 | active |
| C[C@H](CO)N1C[C@H](C)[C@@H](CN(C)Cc2ccc(-c3ccccc3)cc2)Oc2ccc(NC(=O)Nc3ccc4c(c3)OCO4)cc2CC1=O | inactive |
| C[C@@H]1CN([C@H](C)CO)C(=O)c2cc(NC(=O)Nc3ccc(F)cc3)ccc2O[C@H]1CN(C)CC1CCCCC1 | inactive |
| Cc1ccc2c(c1)C(=O)C[C@@H](c1ccc(Cl)cc1Cl)O2 | inactive |
| C[C@H](CO)N1C[C@H](C)[C@@H](CN(C)C(=O)Nc2ccccc2)Oc2ccc(NS(=O)(=O)c3cn(C)cn3)cc2C1=O | inactive |
| C[C@H]1CN([C@@H](C)CO)S(=O)(=O)c2ccc(-c3cccnc3)cc2O[C@@H]1CN(C)C(=O)NC1CCCCC1 | inactive |
| C[C@@H]1CCCCO[C@@H](CN(C)C(=O)Nc2cccc3ccccc23)[C@H](C)CN([C@H](C)CO)C(=O)c2cc(NC(=O)NC3CCCCC3)ccc2O1 | inactive |
